FMDV antiviral: High Throughput Screening for Foot and Mouth Disease Virus Antivirals | FMDV antiviral cell-based qHTS | Potency, µM (highest dose often 57.9 µM), hits mostly inhibitors | 410,000 compounds, 1.2% hits; calls by dose curve; tested in HEK293T cells; also: read-out not given here; nearly all actives have a fitted effect of over 45% in size
HCMV antiviral: qHTS Assay for inhibitors of the human cytomegalovirus (HCMV). activity change, negative = inhibition, % at 57.5 µM. AID 1259415, 2018. 410,000 compounds, 4.5% hits. HFF cells, HCMV-luciferase reporter, 72 h; stronger effect = lower value; in the data active = activity change below about -60%; inconclusive = no clear call, values can overlap the other calls; inactive = above about -39%
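Steps: HFFs plated, 16 h 37C; compounds added; HCMV-luciferase added to MOI 1 PFU/cell; 72 h 37C; OneGlo reagent, 5 min room temperature; luminescence read, normalized to controls.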
VACV mCherry inh: qHTS for Stage-Specific Inhibitors of Vaccinia Orthopoxvirus: mCherry Reporter Primary qHTS | Vaccinia virus mCherry reporter infection, fluorescence | Potency, µM (titrated, usually from 36.5 µM), most hits filed as inhibitors | 310,000 compounds, 0.63% hits; calls by dose curve; tested in A549 cells; also: nearly all actives have a fitted effect of over 35% in size
Sm TGR block: qHTS Assay for the Inhibitors of Schistosoma Mansoni Peroxiredoxins. Schistosoma mansoni thioredoxin glutathione reductase (TGR), Q962Y6. purified TGR, DTNB reduction, TNB absorbance 405 nm. Potency, µM (highest dose often 114 µM), actives largely listed as inhibitors. 360,000 compounds, 3% hits; also: nearly all actives have a fitted effect of over 60% in size
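TGR 20 nM + NADPH 100 uM (dispensed conc.), cpd preinc 15 min RT; start with NADPH (500 uM addition) then DTNB (15 mM addition). Kinetic TNB absorbance, 405 nm filter. Four-parameter Hill fit across titration.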
VACV Venus inh: qHTS for Stage-Specific Inhibitors of Vaccinia Orthopoxvirus: Venus Reporter Primary qHTS | Vaccinia virus Venus reporter expression, fluorescence | Potency, µM (top dose mostly 36.5 µM), actives largely listed as inhibitors | AID 720580, 2013 | 330,000 compounds, 0.46% hits; calls by dose curve; tested in A549 cells; also: nearly all actives have a fitted effect of over 30% in size
HCV inhibitor: qHTS Assay for Inhibitors of Hepatitis C Virus (HCV); Huh7.5.1 HCVcc-Cre infection, luciferase reporter, 44 h; Potency, µM (highest dose often 41.8 µM), most hits filed as inhibitors; 340,000 compounds, 3.4% hits; AID 651820, 2012
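Reporter virus HCVcc-Cre (~0.5 moi) infects cells exposed to compound; seeding density 1,000 cells/well with 4 h settling beforehand. Luminescence, 15 sec read, taken 44 h post-infection following a 15 min RT substrate incubation.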
Large screens that a line does not name were inactive. The list is not random: actives were taken first. Their share in the collection is about 9.3%. Unless noted, calls follow the shape of the dose curve; as a rule, active = well fitted curve in the direction sought with a large enough effect; inconclusive = small, poorly fitted or top-dose-only effect, or another doubt; inactive = no such curve, though single readings can be large; an effect the other way counts as inactive or inconclusive.

Cc1nc([N+](=O)[O-])c(Sc2nc3ccccc3n2C)n1Cc1ccccc1	FMDV antiviral 25µM, Sm TGR block 8.9µM, HCV inhibitor 13µM
CCc1ccccc1NC(=O)c1ccccc1Sc1ccc([N+](=O)[O-])cc1Cl	HCV inhibitor inconclusive (no result: VACV mCherry inh, VACV Venus inh)
CCCN(CC(=O)Nc1ccccc1OC)Cc1c(O)ccc2ccccc12	Sm TGR block 2µM
O=C(Nc1ccc(Cl)cc1)/C(=C/c1cccc(O)c1)c1nc2ccccc2s1	FMDV antiviral 10µM, HCMV antiviral -98, VACV mCherry inh 11µM, VACV Venus inh 10µM, HCV inhibitor 13µM
CCOc1ccc(/C=C/c2nc(C#N)c(NC(C)c3ccccc3)o2)cc1 (centres undefined)	HCMV antiviral inconclusive (no result: HCV inhibitor)
CCOC(=O)C1=C(C)N=c2s/c(=C3\C(=O)Nc4ccccc43)c(=O)n2C1c1ccc2c(c1)OCO2 (centres undefined)	Sm TGR block 4µM (no result: VACV mCherry inh, VACV Venus inh)
O=C(O)c1nc2ccccc2nc1C(=O)O	none (no result: VACV mCherry inh, VACV Venus inh)
CC(C(=O)Nc1ccc([N+](=O)[O-])cc1)N1CCN(C/C=C/c2ccccc2)CC1 (centres undefined)	FMDV antiviral 28µM, HCMV antiviral inconclusive, HCV inhibitor inconclusive
Cc1cccc(Cn2c(-c3cccc(Br)c3)nc3ccccc32)c1	none (no result: HCV inhibitor)
COc1ccc(NS(=O)(=O)c2cc(NC(=O)[C@H](C)NC(N)=O)ccc2N2CCCC2)cc1	HCMV antiviral -85, HCV inhibitor inconclusive (no result: Sm TGR block)
Cn1c(CC(=O)Nc2ccccc2)c(Sc2ccccc2)c2ccccc21	none (no result: VACV mCherry inh, VACV Venus inh)
CCCC(=O)Nc1c2c(nn1-c1ccc(OC)cc1)CS(=O)C2 (centres undefined)	none
Cc1ccc(OCCCCN2CCCCC2)c(C)c1	none (no result: VACV mCherry inh, VACV Venus inh)
COC(=O)c1nc(NC(=O)c2cc(OC)c(OC)c(OC)c2)n[nH]1	Sm TGR block 32µM
COc1ccc(-c2coc3c(C(=O)NCc4cccc(Cl)c4)cccc23)c(C)c1	HCMV antiviral -62 (no result: Sm TGR block, HCV inhibitor)
Cc1cc(C)c2[nH]c(=O)c(C(c3nnnn3CC3CCCO3)N3CCCC(C)C3)cc2c1 (centres undefined)	Sm TGR block 13µM (no result: VACV mCherry inh, VACV Venus inh)
COc1ccccc1CNS(=O)(=O)N(C)C	none (no result: Sm TGR block)
Cc1cc(C)c2nc(SC3CCOC3=O)cc(C)c2c1 (centres undefined)	none
COc1ccc(/C=N/Nc2cc(C)nc(N3CCOCC3)n2)cc1	none
N#Cc1ccc(Oc2ccc(S(=O)(=O)N3CCOCC3)cn2)cc1	none
Cc1ccc(C(=O)N(CC(=O)NC2CCCC2)c2ccc3c(c2)OCCO3)s1	HCV inhibitor inconclusive
COc1ccc(/C=N/NC(=O)c2[nH]c3ccc(Br)cc3c2-c2ccccc2)c(C(=O)O)c1OC	HCMV antiviral -62.9, VACV Venus inh inconclusive
O=[N+]([O-])c1cc(S(=O)(=O)C(F)(F)F)ccc1N1CCN(c2ccccc2)CC1	FMDV antiviral inconclusive
CC1(Cc2ccc(C(F)(F)F)o2)C(=O)Nc2cc(-c3ccc(F)cc3F)ccc21 (centres undefined)	FMDV antiviral inconclusive, HCMV antiviral -100 (no result: Sm TGR block, HCV inhibitor)
CCn1ncc(C2=NOC(C(=O)NCc3ccc(Cl)cc3)C2)c1C (centres undefined)	HCMV antiviral -81 (no result: VACV mCherry inh, VACV Venus inh)
CN(CCc1ccccc1)C(=O)c1ccc(NC(=O)Cc2ccc(NC(=O)C3CCN(C(=O)c4ccccc4)CC3)cc2)cc1	HCMV antiviral -63, VACV mCherry inh inconclusive (no result: Sm TGR block)
CC(CC(=O)Nc1cccc(S(=O)(=O)N2CCCCC2)c1)c1ccccc1 (centres undefined)	HCV inhibitor inconclusive (no result: VACV mCherry inh, VACV Venus inh)
O=C(Nc1cccc(F)c1)Nc1ccnn1C1CCN(C(=O)c2ccccn2)CC1	none
Cc1noc(C)c1CSc1nc2[nH]ncc2c(=O)n1-c1ccccc1	VACV mCherry inh inconclusive, VACV Venus inh inconclusive
O=c1cc(-c2ccccc2F)oc2ccccc12	HCV inhibitor inconclusive (no result: VACV mCherry inh, VACV Venus inh)
C#Cc1ccc(NC(=O)C2(C)CCN2C(=O)C/C=C/c2ccccc2)cc1 (centres undefined)	none (no result: Sm TGR block, HCV inhibitor)
COc1ccc(C(=O)COC(=O)c2cc3ccccc3oc2=O)c(OC)c1	none
COC(=O)c1c(-c2ccccc2)noc1C	HCMV antiviral -76
COC(=O)c1cc(C(=O)OC)n(Cc2ccc(Br)cc2)n1	none (no result: VACV mCherry inh, VACV Venus inh)
COc1ccc(NC(=O)CSc2nc(-c3ccc(OC)c(OC)c3)[nH]c2-c2ccc(C)cc2)cc1	none (no result: HCV inhibitor)
Cc1ccc(S(=O)(=O)c2nc(S(C)(=O)=O)sc2N2CCC(C)CC2)cc1	Sm TGR block 1.8µM
COC(=O)c1ccccc1-n1c(CCC(=O)O)ccc1-c1ccccc1	Sm TGR block 44.7µM
Cc1cccc(Nc2nc(NCCCN3CCOCC3)nc(N)c2[N+](=O)[O-])c1	FMDV antiviral inconclusive, HCMV antiviral inconclusive, VACV mCherry inh inconclusive, VACV Venus inh inconclusive, HCV inhibitor inconclusive
CCOc1ccc(NC(=O)COc2nsnc2N2CCOCC2)cc1	none (no result: VACV mCherry inh, VACV Venus inh)
CC1CCCCC1NC(=O)COC(=O)c1c2c(nc3ccccc13)/C(=C/c1ccco1)CC2 (centres undefined)	Sm TGR block 14µM, HCV inhibitor inconclusive
NC(=O)CC(NC(=O)Cc1ccc(Br)cc1)c1ccc(N2CCC(Cc3ccccc3)CC2)c([N+](=O)[O-])c1 (centres undefined)	FMDV antiviral inconclusive, VACV mCherry inh inconclusive, VACV Venus inh 11µM
COc1ccc(C(=O)C[n+]2ccccc2C)cc1	none
Cc1ccc(OCC(=O)Nc2ccc3c(c2)nc(CCN2CCCCC2)n3C)cc1	HCMV antiviral -72 (no result: VACV mCherry inh, VACV Venus inh)
CCN(CC)S(=O)(=O)c1cccc(NC(=O)COC(=O)c2[nH]c(C)c(C(C)=O)c2C)c1	FMDV antiviral 11.2µM, HCMV antiviral -85.0, VACV Venus inh inconclusive (no result: Sm TGR block, HCV inhibitor)
CCC(=O)NCCc1nc2ccccc2n1CC(=O)c1ccccc1	none
CCN(CC)S(=O)(=O)c1ccc(S(=O)(=O)Nc2c(C)nn(C)c2C)cc1	FMDV antiviral inconclusive, HCMV antiviral -73, HCV inhibitor inconclusive
CC(C)CC(=O)C1CCCN(C(=O)c2ccc3oc(Cc4ccccc4)nc3c2)C1 (centres undefined)	HCV inhibitor 22µM
COc1ccc(S(=O)(=O)Nc2ccc(N3CCOCC3)cc2)cc1	none (no result: VACV mCherry inh, VACV Venus inh)
Cc1cc(-c2nnc(-c3ccccc3)c(-c3ccccc3)n2)c(C)o1	HCMV antiviral -65, Sm TGR block 6.3µM, HCV inhibitor inconclusive (no result: VACV mCherry inh, VACV Venus inh)
O=C(Nc1ccc(N2CCOCC2)cc1)c1ccc(COc2ccccc2)cc1	HCMV antiviral -73, HCV inhibitor inconclusive
COC(=O)/C=c1\sc2ncnn2c1=O	Sm TGR block 1.4µM
CCCN1[C@@H]2c3ccc(-c4ccccc4)c(=O)n3C[C@@H]2[C@@H](CO)[C@@H]1C(=O)N[C@@H](C)c1ccccc1	none (no result: FMDV antiviral, VACV mCherry inh, Sm TGR block, VACV Venus inh, HCV inhibitor)
CC[C@]1(C(=O)OC)[C@H]2C(=O)N(Cc3ccccc3)C(=O)[C@H]2[C@H]2CN=C(SC)N21	none (no result: Sm TGR block)
Cc1ccc(C(=O)NC2(C(F)(F)F)NC(=O)N(c3ccc(Cl)cc3)C2=O)cc1 (centres undefined)	none
COc1ccc(NS(=O)(=O)c2ccc(O)c([N+](=O)[O-])c2)cc1S(=O)(=O)N1CCCCC1	none (no result: Sm TGR block)
Cc1cc[n+](C(C)C(=O)c2ccc(Cl)cc2)cc1 (centres undefined)	none

From PubChem BioAssay
